Compounds without any hit were thinned out: in the full panel of roughly 83,000, 20% have a hit.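 Growth was measured after 48 h exposure to one concentration of compound in 96-well plates. Values under 10 count as active.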 Values without a mark were called inactive. The source made the active and inactive calls.

Some test systems named below: HCT-15 colon; HT29 colon; SNB-75 CNS; SNB-19 CNS; U251 CNS; PC-3 prostate; SK-MEL-5 melanoma; UACC-62 melanoma; LOX IMVI melanoma; SK-MEL-28 melanoma; SK-MEL-2 melanoma; EKVX NSCLC; SN12C renal; UO-31 renal; TK-10 renal; ACHN renal; CAKI-1 renal; CCRF-CEM leukemia; MOLT-4 leukemia; A498 renal.
Common to all, as to test: NCI-60 one-dose screen, 48 h (100 = growth as untreated, 0 = no growth, -100 = all killed)
What all share (conditions): 10 µM unless noted

As for `O=C1CCC(N2Cc3c(C#CCCCNC(=O)c4cc5c(o4)C(=O)c4ccccc4C5=O)cccc3C2=O)C(=O)N1` (stereo unspecified), the growth with HCT-15 colon is 76%; in the experiment with HT29 colon, -15.4% (active); with SNB-75 CNS, -98.7% (active); in the experiment on SNB-19 CNS, -8.73% (active); with U251 CNS it was -27.7% (active); in the experiment on PC-3 prostate, 4.79% (active). Also, the growth is -99.2% (active) with SK-MEL-5 melanoma; -84.4% (active) with UACC-62 melanoma; -88.3% (active) with LOX IMVI melanoma; -22.9% (active) in the experiment with SK-MEL-28 melanoma; -26.6% (active) in the experiment on SK-MEL-2 melanoma; 64.4% in the experiment on EKVX NSCLC. The growth in the experiment with SN12C renal was -92.2% (active); in the experiment on UO-31 renal it was 86.4%; in the experiment with TK-10 renal, 101%; in the experiment with ACHN renal, 71.7%; in the experiment with CAKI-1 renal, 78.7%; in the experiment with CCRF-CEM leukemia, 12.3%. In the experiment with MOLT-4 leukemia, the growth is 8.52% (active).
As for `COc1cc(-c2nc(SC(C)C)nc(Nc3cccc(C)c3)c2C#N)cc(OC)c1OC`, the growth in the experiment on HCT-15 colon is 103%; with HT29 colon, 98.7%; in the experiment on SNB-75 CNS it was 109%; in the experiment with SNB-19 CNS, 103%; in the experiment with U251 CNS, 106%; in the experiment with PC-3 prostate, 98.6%. Moreover, the growth in the experiment with SK-MEL-5 melanoma is 102%; in the experiment with UACC-62 melanoma, 95.2%; with LOX IMVI melanoma, 97.2%; in the experiment on SK-MEL-28 melanoma it was 107%; in the experiment with SK-MEL-2 melanoma, 118%; in the experiment with EKVX NSCLC, 109%. The growth in the experiment with SN12C renal was 102%; in the experiment with UO-31 renal, 84.8%; in the experiment with ACHN renal, 103%; in the experiment with CAKI-1 renal it was 94.5%; in the experiment on A498 renal, 102%; in the experiment with CCRF-CEM leukemia it was 104%. Besides, the growth in the experiment with MOLT-4 leukemia is 93.5%.
With `CCCCCCCC/C=C\CCCCCCCCOc1cccc(CC(=O)NCC[N+]2(C)CCCCC2)c1`, the growth with HCT-15 colon was 102%; in the experiment on HT29 colon it was 27%; in the experiment with SNB-75 CNS, 50.7%; in the experiment with SNB-19 CNS, 56.7%; with U251 CNS, 51.6%; with PC-3 prostate, 22.1%. The growth is 89.4% in the experiment on SK-MEL-5 melanoma; 70.1% with UACC-62 melanoma; 74.5% in the experiment with LOX IMVI melanoma; 98.7% in the experiment with SK-MEL-28 melanoma; 91.8% in the experiment with SK-MEL-2 melanoma; 78.7% with EKVX NSCLC. Further, the growth with SN12C renal is 47.8%; in the experiment on UO-31 renal, 86.8%; with TK-10 renal, 76.8%; with ACHN renal, 94.7%; in the experiment with CAKI-1 renal it was 70.3%; with CCRF-CEM leukemia, 38.5%. Moreover, the growth in the experiment with MOLT-4 leukemia is 57%.
On to `Cc1ccccc1-n1nnc(C(=O)Nc2ccc(-c3ccccc3)cn2)c1C`, for which the growth in the experiment on HCT-15 colon was 39.8% [50 µM]; in the experiment on HT29 colon, 28.1% [50 µM]; in the experiment with SNB-75 CNS it was 83.6% [50 µM]; in the experiment on SNB-19 CNS it was 62.6% [50 µM]; with U251 CNS, 64.9% [50 µM]; with PC-3 prostate, 40.5% [50 µM]. The growth with SK-MEL-5 melanoma was -41.8% [50 µM] (active); with UACC-62 melanoma, 45.6% [50 µM]; in the experiment with LOX IMVI melanoma it was 48.1% [50 µM]; in the experiment on SK-MEL-28 melanoma it was 56.8% [50 µM]; in the experiment on SK-MEL-2 melanoma it was 42% [50 µM]; with EKVX NSCLC, 34.8% [50 µM]. Besides, the growth in the experiment on SN12C renal was 64.4% [50 µM]; in the experiment on UO-31 renal, 38.8% [50 µM]; with ACHN renal, 46% [50 µM]; in the experiment on CAKI-1 renal, 31.1% [50 µM]; in the experiment with A498 renal it was 61.2% [50 µM]; in the experiment with MOLT-4 leukemia, 8.31% [50 µM] (active).
Turning to `O=S(=O)(Nc1ccc(Cl)c(Cl)c1)c1ccc(-c2cnc(C3CC3)o2)cc1`, the growth with HCT-15 colon is 23.9%; in the experiment with HT29 colon, 10.2%; in the experiment on SNB-75 CNS, -3.4% (active); in the experiment on SNB-19 CNS, 30.9%; in the experiment on U251 CNS, 22.1%; with PC-3 prostate, 14.2%. Moreover, the growth was 25% in the experiment with SK-MEL-5 melanoma; 26.8% with UACC-62 melanoma; 45.6% with LOX IMVI melanoma; 58.3% in the experiment with SK-MEL-28 melanoma; 37.4% with SK-MEL-2 melanoma; 33.8% in the experiment on EKVX NSCLC. Besides, the growth with SN12C renal was 41.2%; in the experiment on UO-31 renal it was 44%; with TK-10 renal, 51.3%; in the experiment with ACHN renal, 45.1%; in the experiment on CAKI-1 renal, 35.9%; in the experiment with CCRF-CEM leukemia it was 18.9%. Besides, the growth in the experiment with MOLT-4 leukemia is 32.4%.
In the case of `COc1ccc(/C=C2\SC(=O)N(CN3CCN(c4cc5c(cc4F)c(=O)c(C(=O)O)cn5C4CC4)CC3)C2=O)cc1`, the growth with HCT-15 colon was 106%; with HT29 colon, 111%; with SNB-75 CNS, 85.1%; in the experiment on SNB-19 CNS, 100%; with U251 CNS, 99.8%; in the experiment with PC-3 prostate it was 97.6%. The growth was 97.2% in the experiment with SK-MEL-5 melanoma; 98.1% with UACC-62 melanoma; 79.9% in the experiment with LOX IMVI melanoma; 112% in the experiment with SK-MEL-28 melanoma; 101% in the experiment with SK-MEL-2 melanoma; 97.4% with EKVX NSCLC. Besides, the growth with SN12C renal is 108%; in the experiment on UO-31 renal, 80.2%; in the experiment with TK-10 renal, 104%; with ACHN renal it was 111%; in the experiment with CAKI-1 renal it was 94.1%; in the experiment with CCRF-CEM leukemia, 111%. Also, the growth in the experiment on MOLT-4 leukemia is 116%.
Take `COC(=O)c1c2c(c(C)[n+]([O-])c1C)C(=O)C=C(NCc1ccc(F)cc1)C2=O`: the growth in the experiment on HCT-15 colon was -60.5% (active); in the experiment on HT29 colon, 2.67% (active); with SNB-75 CNS it was -92% (active); in the experiment with SNB-19 CNS it was -66.5% (active); in the experiment with U251 CNS it was -23.1% (active); in the experiment on PC-3 prostate it was 2.62% (active). Further, the growth in the experiment with SK-MEL-5 melanoma was -96.8% (active); in the experiment with UACC-62 melanoma, -81.7% (active); in the experiment with LOX IMVI melanoma it was -47.1% (active); in the experiment with SK-MEL-28 melanoma, 6.43% (active); in the experiment with SK-MEL-2 melanoma, -31.3% (active); with EKVX NSCLC, -57% (active). In addition, the growth in the experiment with SN12C renal is -88.8% (active); in the experiment on UO-31 renal, -21% (active); in the experiment on TK-10 renal, 13.6%; in the experiment on ACHN renal it was -45.2% (active); in the experiment on CAKI-1 renal, -0.887% (active); in the experiment with CCRF-CEM leukemia, 4.77% (active). Besides, the growth in the experiment on MOLT-4 leukemia is -35.2% (active).
For `O=c1c2cc(F)ccc2oc2c(NCCNCCO)nc3ccccc3c12`, the growth was 28.1% with HCT-15 colon; 16.7% in the experiment on HT29 colon; 50.2% in the experiment on SNB-75 CNS; 45.1% in the experiment with SNB-19 CNS; 36.1% with U251 CNS; 38.6% in the experiment on PC-3 prostate. The growth in the experiment on SK-MEL-5 melanoma was 61.6%; in the experiment on UACC-62 melanoma, 77.7%; with LOX IMVI melanoma it was 13.8%; with SK-MEL-28 melanoma, 50.2%; in the experiment on SK-MEL-2 melanoma, 84.7%; in the experiment with EKVX NSCLC, 50.9%. Moreover, the growth in the experiment on SN12C renal is 37.7%; in the experiment on UO-31 renal it was 37.1%; in the experiment on TK-10 renal, 71.3%; in the experiment with ACHN renal, 19.1%; with CAKI-1 renal, 30.2%; in the experiment with CCRF-CEM leukemia it was 30.9%. In addition, in the experiment with MOLT-4 leukemia, the growth was -0.96% (active).

For the origin of these results see PubChem BioAssay (NCI).
